Results from PubChem BioAssay AID624352 (Sanford-Burnham Center for Chemical Genomics, 2012).
The campaign covered roughly 360,000 compounds. About 2,600 (0.72%) were called active. What follows is part of a selection rich in actives, with near analogues and random picks from the rest. Unmarked numbers belong to inactive results.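 How the source made its calls: active means inhibition of the luminescence signal of 40% or more relative to plate controls, in a single-dose primary screen at 18.75 µM; inactive means the rest.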

Assay: blockers of HIF-2a driven luciferase – luminescence, 786-0 RCC cells, primary screen (AID 624352)
Conditions: 786-0 RCC cells HIF-2a reporter, overnight, at 18.8 µM, hits give high values

| SMILES | inhibition |
| --- | --- |
| CCOC(=O)c1nn(-c2ccccc2F)c2nc(Nc3ccccc3)cc(=O)n12 | 7.21% |
| O=C(OCN1C(=O)c2ccccc2C1=O)/C(=C\c1ccco1)NC(=O)c1ccccc1 | 1.64% |
| COc1ccc(-c2cnc3c(c2)C(=O)N([C@H](C)CO)C[C@@H](C)[C@H](CN(C)Cc2ccccc2)O3)cc1 | -3.08% |
| COCCNC(=O)CN(Cc1ccco1)C(=O)CCC(=O)Nc1nccs1 | 3.02% |
| O=C(OC12CC3CC(CC(C3)C1)C2)c1ccc(NCc2cc(O)ccc2O)cc1 | 88.1% (active) |
| CC1=CC(C)(C)Nc2ccc(OC(=O)CN3C(=O)C4CCCCC4C3=O)cc21 (stereo unspecified) | 85.2% (active) |
| COc1ccc(-c2onc3ccc(C(C)=O)cc23)cc1 | -105% |
| COc1ccc(CCNC(=O)Nc2ccc3c(c2)c(=O)n(C)n3C)cc1OC | 3.46% |
| O=C1NC(Nc2nc3ccccc3s2)(C(F)(F)F)C(=O)N1C1CCCCC1 (stereo unspecified) | -11.7% |
| N#Cc1cccc(NC(=O)COC(=O)c2ccccc2C(=O)c2ccc(Cl)c([N+](=O)[O-])c2)c1 | 94.8% (active) |
| O=C(CN1CCN(Cc2ccccc2)CC1)Nc1ccc(F)c(F)c1 | -1.13% |
| O=C(/C=C(O)/C=C/c1ccc(O)cc1)/C=C/c1ccc(O)cc1 | -18.9% |
| Cc1cccc(NC(=O)C2CCCN(C(=O)Nc3ccc(F)cc3)C2)c1C (stereo unspecified) | 7.56% |
| Cc1[nH]c2ccccc2c1C(=O)c1cc([C@H](NC(=O)OC(C)(C)C)C(C)C)sc1N | 2.29% |
| C=CCNC(=O)C1CC2c3ccccc3C1c1ccccc12 (stereo unspecified) | 15.4% |
| CCn1cc(CNC(=O)c2cc([N+](=O)[O-])c(C)c([N+](=O)[O-])c2)cn1 | 8.39% |
| CN(C)/C=C(/C(=O)c1ccccc1)S(=O)(=O)c1ccc(Cl)cc1 | -9.32% |
| C=CCC[C@@H](Cc1ccc(F)cc1)C(=O)O[C@H](CNC(=O)[C@H](CC=C)CC(=O)N(CCO)Cc1ccccc1)c1ccccc1 | 12.7% |
| CCc1c(N=O)c(-c2ccccc2)n(O)[n+]1[O-] | -2.82% |

| SMILES | inhibition |
| --- | --- |
| O=C(/C(=C/c1cccc(Cl)c1)c1nc2ccccc2[nH]1)c1ccccc1 | 92.8% (active) |
| CC(OC(=O)c1ccccc1NCCO)C(=O)Nc1ccnn1C(C)C (stereo unspecified) | 10% |
| COc1ccc(-c2cc(C(F)(F)F)nc(S(C)(=O)=O)n2)cc1OC | 94.1% (active) |
| COC(=O)c1sccc1NC(=O)CSc1ccccc1NS(=O)(=O)c1cc(Cl)ccc1Cl | 7.65% |
| Cc1cc(C)cc(N(CC(=O)NCCSCc2ccco2)S(C)(=O)=O)c1 | 15.8% |
| COc1ccc(CN2CCNC(=O)C2CC(=O)N(C)Cc2ccccn2)cc1OC (stereo unspecified) | 9.28% |
| C=CCn1c(C)cc(C2=NNC(=NCC)SC2)c1C | 92.7% (active) |
| Cc1c(C)c2cc3c4c(oc3c(C)c2oc1=O)CCCC4 | -31.5% |
| CN(CCc1ccccc1)C(=O)c1cccc(NC(=O)Cc2cccc(NC(=O)C3CCCN(C(=O)CCc4ccccc4)C3)c2)c1 (stereo unspecified) | 1.76% |
| Fc1ccc(CNc2nc3ccccc3n3nnnc23)cc1 | -134% |
| Cc1n[nH]c(C)c1S(=O)(=O)N1CCCC(C(=O)Nc2ccc(Br)cc2)C1 (stereo unspecified) | 10.9% |
| Cc1cccc(OCC(=O)OCC(=O)Nc2ccc(Cl)cn2)c1 | 11.3% |
| Cc1ccc(-c2noc(CNC(=O)c3ccoc3C)n2)cc1 | 89% (active) |
| CCN(CC)S(=O)(=O)c1cccc(-c2n[nH]c(=S)n2/N=C/c2ccc(C(=O)OC)cc2)c1 | 20.2% |
| CN(C(=O)CN1C(=O)/C(=C/c2ccc(Cl)cc2)SC1=S)C1CCS(=O)(=O)C1 (stereo unspecified) | -14% |
| COc1cc2c(cc1OC)C(Nc1ccc(S(N)(=O)=O)cc1)=NC(C)(C)C2 | 8.2% |
| C[C@H](CO)N1C[C@H](C)[C@@H](CN(C)C(=O)c2cccc(F)c2)Oc2cc(-c3cncnc3)ccc2S1(=O)=O | 9.48% |
| CCOC(=O)C1(Cc2ccccc2C)CCCN(C(=O)c2ccc(COC)o2)C1 (stereo unspecified) | -190% |
| C=C(C)C(=O)O[C@H]1C/C(C)=C\C(=O)/C=C(\C)[C@H](O)[C@@H]2OC(=O)C(=C)[C@@H]21 | 92.8% (active) |

| SMILES | inhibition |
| --- | --- |
| OC(c1cc(Cl)cc(Cl)c1)c1ncc(-c2ccccc2C(F)(F)F)[nH]1 (stereo unspecified) | 14.7% |
| O=C(c1ccccc1)c1cccn1CC(=O)N1CCN(c2ccc(F)cc2)CC1 | 12.9% |
| Cc1ccc(-c2cc(C(=O)N/N=C/C=C/c3ccccc3)n[nH]2)o1 | -1.73% |
| CN(C)c1nc2n(c(=O)n1)CCO2 | 6.35% |
| Cc1ccc(CNC(=O)COc2ccc(S(=O)(=O)NC(C)C)cc2)cc1 | -0.52% |
| Cn1c(=O)n(C)c2cc(CNc3ccc(N4CCOCC4)c(C(=O)O)c3)ccc21 | 15.1% |
| COc1ccnc(Oc2ccccc2)n1 | -5.97% |
| NC1=CC(=O)C(=O)c2cccnc21 | 54.7% (active) |
| CC(NC(=O)CC1SC(N)=NC1=O)c1ccccc1 (stereo unspecified) | 6.27% |
| COc1ccccc1CN1CC(C(=O)NCCc2cn[nH]c2)CCC1=O (stereo unspecified) | 11.7% |
| Cc1ccc(-c2nn(C(C)(C)C)c3ncnc(N)c23)cc1 | 71.5% (active) |
| CN(C(=O)Nc1ccc(Cl)cc1)n1cnc2ccccc2c1=O | -36.5% |
| CC1CCCCN1S(=O)(=O)CCNC(=O)c1ccccc1 (stereo unspecified) | 2.54% |
| CCN1CCN(C(=O)C2CCN(S(=O)(=O)c3cc(Cl)ccc3Cl)CC2)CC1 | 6.56% |
| O=C(O)CC(SCC(=O)Nc1ccc(Br)cc1)C(=O)O (stereo unspecified) | 2.54% |
| Cc1cc(CNC(=O)C2CCC(=O)N(CCc3ccc(Cl)cc3)C2)no1 (stereo unspecified) | -9.67% |
| O=C(Nc1ccc2c(c1)OCO2)C1CC(c2c(F)cccc2Cl)=NO1 (stereo unspecified) | -228% |
| CN(CCC(=O)Nc1cc(S(=O)(=O)N(C)C)ccc1Cl)CC(=O)Nc1ccc(F)cc1 | 11.6% |
